Screening data from PubChem BioAssay.
MCF10A rerep: inducers of DNA re-replication in MCF 10A breast cells. MCF 10A DNA re-replication, Hoechst nuclear intensity, 48 h. Potency, µM (series often up to 46.1 µM), for the others: at the top dose activity, positive = re-replication, actives largely listed as activators. actives 2.9% (n = 350,000). AID 624296; further: % of control where 0% means no effect; nearly all actives have a fitted effect of over 50% in size
ELG1 repair inh: inhibitors of ELG1-dependent DNA repair in HEK293T cells; HEK293T ELG1-luciferase reporter, luminescence, 16 h; DNA damage induced by 5-fluorouridine; Potency, µM (doses to about 46.1 µM), without a hit: at the highest dose activity change, negative = inhibition, usual class: inhibitors; actives 2.3% (n = 330,000); further: on the % scale 0 is the no-effect control and ±100 the full control effect; nearly all actives have a fitted effect of over 55% in size
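DMSO vehicle served as the neutral condition. Each well held 2,000 cells given 5-fluorouridine plus compound; after 16 hr at 37 °C/5% CO2, ONE-Glo was added and luciferase measured 30 min later.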
SW480 rereplic: DNA re-replication induction in SW480 cells. SW480 DNA re-replication, Hoechst DNA content imaging, 48 h. Potency, µM (series often up to 46.1 µM), for the others: at the highest dose re-replication activation, usual class: activators. actives 1.8% (n = 340,000); further: % of control where 0% means no effect; nearly all actives have a fitted effect of over 55% in size
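Readout is total intensity of Hoechst-stained nuclei, excited at 405 nm and collected at 500-530 nm. Compound treatment lasted 48 hr at 37 C in 5% CO2 before staining.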
KB-V1 cytotox: KB-V1 MDR subline cytotoxicity; AID 1347076; KB-V1 MDR cells viability, CellTiter-Glo, 72 h; Potency, µM (top dose mostly 46.1 µM), most hits filed as cytotoxic; actives 3.4% (n = 400,000); further: on the % scale 0 is the no-effect control and ±100 the full control effect; nearly all actives have a fitted effect of over 60% in size
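Following 72 h at 37 degrees C with compound, KB-V1 cell viability was read by CellTiter-Glo luminescence, medium being phenol-red-free DMEM plus 10% FBS; concentration-response parameters came from normalized, curve-fitted qHTS data.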
KB-3-1 cytotox: KB-3-1 parental cell cytotoxicity. KB-3-1 viability, CellTiter-Glo ATP luminescence, 72 h. Potency, µM (doses to about 46.1 µM), most hits filed as cytotoxic. AID 1347075. actives 1.4% (n = 400,000); further: on the % scale 0 is the no-effect control and ±100 the full control effect; nearly all actives have a fitted effect of over 60% in size
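Luminescent ATP read-out (CellTiter-Glo) measures survival of drug-naive KB-3-1 cells after 72 h compound exposure at 37 °C. Titration series was screened from lowest to highest concentration, with DMSO vehicle plates as background controls.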
ELG1 FLuc counter: luciferase inhibition in cell-free luciferin readout for ELG1 hits; cell-free firefly luciferase luminescence counter-screen, ViewLux; Potency, µM (series often up to 46.1 µM), without a hit: at the highest dose activity change, negative = inhibition, actives largely listed as inhibitors; shares compounds with ELG1 repair inh; actives 3% (n = 350); further: on the % scale 0 is the no-effect control and ±100 the full control effect
ELG1 Luc conf: inhibits ELG1-dependent DNA repair in HEK293T cells, confirmed; actives 68% (n = 670); Potency, µM (titrated, usually from 46.1 µM), for inactives: at the top dose activity change, negative = inhibition, hits mostly inhibitors; shares compounds with ELG1 repair inh; HEK293T ELG1-luciferase levels, luminescence; cells co-treated with 5-fluorouridine; further: on the % scale 0 is the no-effect control and ±100 the full control effect; nearly all actives have a fitted effect of over 55% in size
ELG1-Luc MMS: MMS-stimulated human ELG1 repair inhibition, confirmed; shares compounds with ELG1 repair inh; HEK293T luciferase-tagged ELG1 level, MMS stimulated; Potency, µM (top dose mostly 46.1 µM), without a hit: at the top dose activity change, negative = inhibition, actives largely listed as inhibitors; actives 53% (n = 670); further: on the % scale 0 is the no-effect control and ±100 the full control effect; nearly all actives have a fitted effect of over 60% in size
ELG1 5FU viab: confirmation of ELG1 repair inhibitors: viability with 5FU; shares compounds with ELG1 repair inh; cell viability with 5-FU, ELG1-dependent repair; Potency, µM (doses to about 46.1 µM), inactives show at the top dose activity change, negative = viability loss, most hits filed as cytotoxic; 670 tested, under 10 active; AID 624250;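 further: ELG1-luc HEK293T cells cotreated with 5-fluorouridine at 10 µM final; viability measured 16 h after compound addition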
ELG1 MMS cell: confirmation of ELG1 repair inhibitors: viability with MMS | actives 33% (n = 670) | shares compounds with ELG1 repair inh | Potency, µM (titrated, usually from 46.1 µM), for inactives: at the top dose activity change, negative = viability loss, hits mostly cytotoxic | Cell viability with MMS, ELG1-dependent DNA repair;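 further: ELG1-luc HEK293T cells co-treated with 10 µM MMS; viability read 16 h after compound addition; on the % scale 0 is the no-effect control and ±100 the full control effect; nearly all actives have a fitted effect of over 60% in size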
ELG1 unstim viab: unstimulated viability counter-screen for ELG1 repair hits; shares compounds with ELG1 repair inh; cell viability counter-screen, unstimulated, luminescence; Potency, µM (titrated, usually from 45.9 µM), for the others: top-dose activity change, negative = loss of viability, most hits filed as cytotoxic; actives 8% (n = 900); AID 624252;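 further: compound exposure lasted 16 hours before reading; on the % scale 0 is the no-effect control and ±100 the full control effect; nearly all actives have a fitted effect of over 55% in size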
FLuc biochem: inhibits purified firefly luciferase, counter-screen for ELG1 hits; actives 10% (n = 350); shares compounds with ELG1 repair inh; purified firefly luciferase, luminescence counter-screen; Potency, µM (series often up to 57.5 µM), for the others: top-dose activity, negative = inhibition, usual class: inhibitors; AID 624253; further: on the % scale 0 is the no-effect control and ±100 the full control effect
* marks the source's active call; other numbers are inactive results; i = inactive; ? = inconclusive; nt = not tested or not shown; [ ] = dose if it differs, or a comment. Rows were chosen to be rich in hits. Some 8.1% of all compounds tested hit in one or more screens of this group. The call rests on the fitted dose curve; in most records, active means well fitted curve in the direction sought with a large enough effect; inconclusive means small, poorly fitted or top-dose-only effect, or another doubt; inactive means no such curve, though single readings can be large; an effect the other way counts as inactive or inconclusive. Potency means the concentration at half of the fitted maximal effect.

SMILES | MCF10A rerep | ELG1 repair inh | SW480 rereplic | KB-V1 cytotox | KB-3-1 cytotox | ELG1 FLuc counter | ELG1 Luc conf | ELG1-Luc MMS | ELG1 5FU viab | ELG1 MMS cell | ELG1 unstim viab | FLuc biochem
O=C(CC1OC(=O)c2ccccc21)Nc1cc(Cl)ccc1N1CCOCC1 (configuration not stated) | 6.2% | 4.11µM* | -4.0% | i | i | nt | ? | -1.4% | 3.9% | 1.6% | -7.4% | nt
CSc1nc(N2CCOCC2)c2c3c(sc2n1)CCCC3 | 22.0% | -2.7% | -4.6% | ? | i | nt | nt | nt | nt | nt | nt | nt
Cc1nn(-c2ccc(C(=O)N3CCN(S(=O)(=O)c4ccccc4C(F)(F)F)CC3)cc2)c(C)c1Cl | 6.9% | 3.26µM* | -2.9% | i | i | nt | 7.05µM* | ? | ? | ? | ? | nt
CC(=O)C12OC1CC1C3CCC4=CC(=O)CCC4(C)C3CCC12C (configuration not stated) | -0.2% | 5.0% | -3.6% | i | i | nt | nt | nt | nt | nt | nt | nt
O=C(NCc1ccccc1)C1=C[C@H](c2csc3ccccc23)C[C@H](OCCCCO)O1 | ? | ? | ? | 7.31µM* | ? | nt | nt | nt | nt | nt | nt | nt
CC1(C)CC(=O)C2=C(C1)N(c1ccccc1)C(N)=C(C#N)C2c1ccsc1 (configuration not stated) | -3.4% | -12.4% | -11.1% | i | i | nt | nt | nt | nt | nt | nt | nt
CC1CC(=O)c2cnc(NCC3CCCO3)nc2C1 (configuration not stated) | 1.1% | 0.0% | -2.6% | i | i | nt | nt | nt | nt | nt | nt | nt
O=C(NCCc1ccc(Cl)cc1)c1ccc(CSCc2ccccc2Cl)o1 | nt | nt | nt | i | i | nt | nt | nt | nt | nt | nt | nt
Cc1nc(-c2ccc(C(=O)Nc3ccc(F)cc3)cc2)cs1 | 1.9% | ? | 1.8% | ? | i | nt | nt | nt | nt | nt | nt | nt
COc1ccc(CCNC(=S)NC(=O)c2cc(OC)c(OC)c(OC)c2)cc1OC | ? | 1.83µM* | -7.5% | i | i | nt | 2.5µM* | 0.5% | ? | -1.1% | ? | nt
O=C(Nc1nnc(-c2ccccc2Cl)o1)c1ccc(S(=O)(=O)N2CCCCCC2)cc1 | 3.98µM* | 1µM* | ? | 8.2µM* | ? | 8.7% | ? | ? | -0.8% | -9.7% | ? | -2.7%
O=C(OCc1cc(Cl)ccc1OC(F)F)c1ccc([N+](=O)[O-])o1 | nt | -5.7% | nt | nt | nt | nt | nt | nt | nt | nt | nt | nt
Brc1ccc2c(c1)C(c1ccc(N3CCOCC3)cc1)=NNC(c1cccs1)=N2 | 13.0% | ? | 1.6% | i | i | nt | nt | nt | nt | nt | nt | nt
O=C(C1=C[C@H](c2ccc3c(c2)OCO3)C[C@H](OCCCCO)O1)N1CCN(Cc2ccccc2)CC1 | -1.3% | 7.5% | 7.6% | ? | i | -4.3% | -35.0% | ? | -1.1% | ? | -6.2% | -5.7%
CNc1nc2c(c(=O)[nH]c(=O)n2C)n1CCCc1ccccc1 | ? | ? | -1.0% | i | i | nt | nt | nt | nt | nt | nt | nt
O=Cc1ccnc2ccccc12 | nt | nt | nt | i | i | nt | nt | nt | nt | nt | nt | nt
COc1ccc(C2=Nc3ccccc3N(C(=O)c3ccc(C(F)(F)F)cc3)C2C(=O)Nc2c(C)cccc2C)cc1 (configuration not stated) | nt | nt | nt | i | i | nt | nt | nt | nt | nt | nt | nt
CC(C)(C)OC(=O)C[C@@H]1C/C=C\C[C@@H](CC(=O)N[C@H](CO)Cc2ccccc2)C(=O)N2CCC[C@H]2COC1=O | 21.2% | 2.91µM* | 7.1% | i | i | nt | ? | ? | -1.9% | -7.2% | ? | nt
COc1ccc(CCNC(=O)c2cc(-c3ccc(C)c(C)c3O)n[nH]2)cc1OC | 13.7% | ? | 30.0% | i | i | nt | nt | nt | nt | nt | nt | nt
CCN1C(=O)[C@@H]2[C@@H](c3ccc(-c4ccc(C(C)=O)cc4)cc3)N3CCCC[C@@]3(C(=O)OC)[C@@H]2C1=O | -7.6% | ? | ? | i | i | nt | nt | nt | nt | nt | nt | nt
CC(Nc1nc(-c2ccc(F)cc2)cs1)c1nc2cc(Cl)c(N3CCCCC3)cc2n1CCOCCO (configuration not stated) | -3.1% | nt | -3.1% | i | ? | nt | nt | nt | nt | nt | nt | nt
c1csc(-c2nc3ccccn3c2NC2CCCCC2)c1 | ? | -8.1% | -1.0% | ? | i | nt | nt | nt | nt | nt | nt | nt
CCOC(=O)c1c(C)nc2sc3c(=O)n(-c4ccc(OC)cc4)cnc3c2c1-c1ccc(OC)cc1 | -2.0% | -9.1% | 0.8% | i | i | -3.5% | 1.26µM* | -12.6% | 2.5% | -1.9% | -1.6% | -1.7%
COc1ccc(-c2cc3cc4c(cc3cn2)OCO4)cc1 | -9.7% | ? | 1.6% | i | i | -2.3% | nt | nt | nt | nt | ? | 0.411µM*
CCc1sc(-c2cc3cccc(OC)c3oc2=O)nc1-c1cc(C)ccc1C | nt | nt | nt | ? | i | nt | nt | nt | nt | nt | nt | nt
O=C(C1=C[C@H](c2ccc(Br)cc2)C[C@H](OCc2ccc(CO)cc2)O1)N1CCN(Cc2ccc3c(c2)OCO3)CC1 | ? | 9.2µM* | -0.4% | ? | ? | ? | 7.92µM* | ? | ? | -5.8% | ? | -8.5%
O=c1[nH]c(CSc2nc3ccccc3o2)nc2c1cnn2-c1ccccc1 | ? | -0.4% | -1.0% | i | i | nt | nt | nt | nt | nt | nt | nt
Cc1cc(NC(=O)c2cnn3c(C(F)(F)F)cc(-c4ccc(Br)cc4)nc23)no1 | -7.1% | 14.6µM* | 2.9% | ? | i | 1.6% | 5µM* | -6.9% | ? | 1.6% | -19.8% | 3.7%
